Hit rate of the full screen: of about 62,000 compounds, about 100 (0.16%) were called active. The sample as a whole holds a higher share of actives than the screen did. Values without a mark were called inactive.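 The calls were made as follows: active = inhibition above 20% in each of the two 10-compound mixture wells holding the compound; inactive = the rest.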
What follows are molecules tested against Complement C1s subcomponent (Homo sapiens) (UniProt P09871) (assay: human C1s inhibition by compound pools – biochemical, 10-compound mixtures, primary screen (AID 538;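 also: 0% = enzyme wells lacking compound mixture and 100% = no-enzyme blank wells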)). Settings: purified C1s, fluorogenic AMC substrate, pooled mixtures; screened at 5 µM (by protocol).
Chain of Complement C1s subcomponent (Homo sapiens) (P09871 16-437 limits assumed): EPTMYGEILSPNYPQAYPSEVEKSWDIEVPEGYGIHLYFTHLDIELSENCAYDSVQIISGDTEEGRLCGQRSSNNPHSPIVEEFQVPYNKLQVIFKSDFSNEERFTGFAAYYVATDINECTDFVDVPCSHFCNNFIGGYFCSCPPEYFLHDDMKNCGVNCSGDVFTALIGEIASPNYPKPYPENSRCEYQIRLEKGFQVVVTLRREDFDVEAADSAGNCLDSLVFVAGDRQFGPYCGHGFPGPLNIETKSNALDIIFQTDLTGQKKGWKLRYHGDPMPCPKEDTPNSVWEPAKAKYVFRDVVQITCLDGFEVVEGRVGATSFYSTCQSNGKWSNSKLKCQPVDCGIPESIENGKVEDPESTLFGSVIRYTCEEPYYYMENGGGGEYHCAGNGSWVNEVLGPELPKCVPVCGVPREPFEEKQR
Chain of Complement C1s subcomponent (Homo sapiens) (P09871 438-688 limits assumed): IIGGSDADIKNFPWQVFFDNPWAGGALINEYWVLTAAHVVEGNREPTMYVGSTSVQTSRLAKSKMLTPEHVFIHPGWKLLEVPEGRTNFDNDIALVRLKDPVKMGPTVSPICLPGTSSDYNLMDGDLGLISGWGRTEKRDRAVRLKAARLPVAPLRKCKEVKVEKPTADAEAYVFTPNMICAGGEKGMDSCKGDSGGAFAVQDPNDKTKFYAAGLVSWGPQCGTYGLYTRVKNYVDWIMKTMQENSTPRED

| Compound | mean inhibition % of two 10-compound mixtures (active compounds read high) |
| --- | --- |
| CCOC(=O)COc1ccc(Cl)cc1C1NC(=O)NC(C)=C1C(C)=O (stereo not drawn) | -13% |
| O=C1c2ccccc2C(O)N1Cc1ccccc1 (stereo not drawn) | -43.8% |
| CCOc1ccc(Cn2nnc(C(=O)NCc3ccccc3)c2N)cc1 | -16.1% |
| CC1(C)CC(=O)C=C(NCc2ccncc2)C1 | -4.76% |
| Cc1ccccc1CSc1nnc(Cn2c(=O)sc3ccccc32)n1C | 4.08% |
| COc1ccc(Cl)cc1NC(=O)c1oc(C)nc1C | -7.77% |
| Cc1ccc(-c2nc(COC(=O)c3c(C)noc3C)cs2)cc1 | 3.81% |
| Cc1ccc(C(=O)N(CN2CCCC2=O)c2ccc(F)cc2)cc1 | 5.52% |
| CCNC(=O)N1CCNC(=O)C1CC(=O)Nc1ccc(C(=O)OCC)cc1 (stereo not drawn) | -35.7% |
| Cc1ccc(Cn2nnc3c(=O)n(CC(=O)N4CCCCC4)cnc32)cc1 | -35.5% |
| COc1cccc(C2/C(=C(/O)c3ccc(F)cc3)C(=O)C(=O)N2CCN(C)C)c1 (stereo not drawn) | 2.55% |
| CCN(c1ccccc1)S(=O)(=O)c1cccc(C(=O)O)c1 | -13.8% |
| O=S(=O)(NCCOc1cccc2cccnc12)c1ccc(F)cc1 | 8.29% |
| Cc1nnc(C)n1/N=C/c1ccc(C(C)C)cc1 | 5.96% |
| CCCc1cc(=O)[nH]c(SCc2ccc(C#N)cc2)n1 | -9.73% |
| O=C(NCCCN1CCOCC1)c1cc(-c2ccc(Cl)cc2)on1 | 4.71% |
| CCCn1c(=NC(C)=O)c(C(=O)OCC)cc2c(=O)n3ccccc3nc21 | -168% |
| Cn1c(SCC(=O)Nc2cccc(NC(=O)c3cccs3)c2)nnc1-c1ccncc1 | -18.6% |
| O=C(COc1ccc(F)cc1)N(CC1=CCS(=O)(=O)C1)c1ccccc1 | 4.83% |
| CCOC(=O)c1cccc(NC(=O)CCc2c(C)nc3ncnn3c2C)c1 | 2.35% |
| O=C(NCC12CC3CC(C1)CC(CNC(=O)N1CCCC1)(C3)C2)N1CCCC1 | 13.6% |
| Cc1c(C(=O)NCC2CCCO2)sc2nc(-c3ccccc3)cn12 (stereo not drawn) | 0.595% |

| Compound | mean inhibition % of two 10-compound mixtures (active compounds read high) |
| --- | --- |
| O=C1NC2(CCCCC2)N=C1c1ccccc1 | 2.35% |
| Cn1nc(-c2ccc(Cl)cc2)c2cc(C(=O)NCc3ccco3)sc21 | 10.9% |
| CCCC(=O)Nc1ccc(C(=O)NCCCn2ccnc2)cc1 | 14.7% |
| CCNc1nc(SCCOc2ccccc2)nc(N(C)C)n1 | 3.09% |
| CC(C)COC(=O)c1ccc(NC(=O)C2C3C=CC(C3)C2C(=O)O)cc1 (stereo not drawn) | -22.9% |
| CC(C)C(NC(=O)c1cccc(S(=O)(=O)N2CCOCC2)c1)C(=O)NCCc1ccccn1 (stereo not drawn) | -12.8% |
| N#Cc1cccc(NC(=O)CCC2CCCC2)c1 | -2.16% |
| O=S1(=O)CCN2C(=N1)SC1=C2CCN(Cc2ccccc2)C1 | 15.2% |
| C=CCn1c(SCc2csc(C)n2)nc2scc(-c3ccc(C)o3)c2c1=O | -5.96% |
| COc1cc(C(O)c2nc3ccccc3n2C)cc(OC)c1OC (stereo not drawn) | -4.52% |
| CC(=O)Nc1ccc(S(=O)(=O)N2CCSCC2)cc1 | 10.8% |
| O=C(O)CCSc1nnc(-c2ccccc2)n1-c1ccccc1 | -30.3% |
| CC1CN(Cc2nc3c(c(=O)n(C)c(=O)n3C)n2Cc2cccc(Cl)c2)CC(C)O1 (stereo not drawn) | -18.5% |
| CCCCN(C)C(=O)c1ccc2c(c1)N(CC)C(=O)c1ccccc1S2(=O)=O | 5.62% |
| CCCCCOC(=O)NCCOC(=O)Nc1ccc(C(=O)OCC)cc1 | 1.11% |
| CCN(Cc1ccncc1)C(=O)c1cccc(S(=O)(=O)N2CCOCC2)c1 | 2.16% |
| COc1cc2c(cc1OC)C(c1ccncc1)CC(=O)N2 (stereo not drawn) | -11.7% |
| COc1c(Br)cc2c(C)c(C(=O)N3CCOCC3)oc2c1Br | 2.58% |
| Cc1ccc(C2CC(=O)NC(SCC(=O)OCc3ccccc3)=C2C#N)o1 (stereo not drawn) | -61.3% |
| CC(=O)c1c(C)[nH]c(C(=O)NCCCN2CCCC2)c1C | 13.1% |
| COC(=O)c1ccccc1NC(=O)CSc1ccccn1 | -21.1% |
| COc1cccc(-c2nnc(NC(=O)c3ccc(S(=O)(=O)N(CC(C)C)CC(C)C)cc3)o2)c1 | 14% |

| Compound | mean inhibition % of two 10-compound mixtures (active compounds read high) |
| --- | --- |
| Cc1ncc(CC(=O)n2cc(C(=O)c3cc(Cl)ccc3O)cn2)s1 | 8.66% |
| Cn1c(=O)c2c(nc(SCC(=O)Nc3ccccc3N3CCCCC3)n2C)n(C)c1=O | -17.6% |
| Cc1c(NC(=O)Nc2ccccc2Cl)sc(=S)n1C | -6.43% |
| COc1cccc(N2C(=O)CC(N3CCN(S(=O)(=O)c4ccccc4)CC3)C2=O)c1 (stereo not drawn) | -26.5% |
| CCCn1c(=O)c2ccccc2n2c(SCC(=O)/C(C#N)=C(\C)N)nnc12 | -0.9% |
| CCOc1ccc2nc(SC(CC)C(=O)Nc3cc(C)on3)sc2c1 (stereo not drawn) | 2.46% |
| COC(=O)c1ccc(NC(=O)CSc2nnc(-c3ccncc3)n2C)cc1 | 4.27% |
| Cc1ccccc1-c1ccc(Nc2ccc(C(=O)N3CCOCC3)cc2)nn1 | 16% |
| CC(C)n1c(NCc2c[nH]c3ccccc23)nc2ccccc21 | -7.58% |
| COc1ccc(C)cc1-n1nnnc1SCC(=O)c1cc(C)n(Cc2ccco2)c1C | 11.7% |
| Cc1ccc(C(=O)N2CCCCCC2)cc1Br | 48.4% |
| COc1ccccc1Nc1nc(N)nc(CN(C)C2CCCCC2)n1 | -40.1% |
| COC(=O)c1nc(NC(=O)c2ccc(Cl)cc2)n[nH]1 | 12.2% |
| O=C(C(Cc1ccccc1)n1cccc1)N1CCN(C2CCCCC2)CC1 (stereo not drawn) | 11.2% |
| N#Cc1ccccc1-n1c(N)c(C(=O)N2CCCC2)sc1=S | -0.195% |
| O=C(CN1CCN(c2ccccn2)CC1)NCc1cccs1 | -12.2% |
| COc1ccc(NC(=O)CCNC(=O)Cn2ccc3ccccc3c2=O)c(OC)c1 | 13.2% |
| CCOC(=O)CCC(=O)OCC(=O)NC(C)C1CC2CCC1C2 (stereo not drawn) | -1.13% |
| Cc1ccnc(N2C(=O)c3ccccc3C2Nc2ccc3c(c2)OCCO3)c1 (stereo not drawn) | -33.6% |
| CCCCc1cc(=O)oc2cc(C)cc(OCc3nn[nH]n3)c12 | -6.89% |
| O=C1CC(c2ccccc2)CC(O)=C1C=NCCN1CCOCC1 (stereo not drawn) | 17.3% |
| CC(=O)N1CCN(c2cccc(C)c2C)CC1 | 6.81% |

| Compound | mean inhibition % of two 10-compound mixtures (active compounds read high) |
| --- | --- |
| Cc1c(C(=O)Nc2ccccc2Cl)oc2ccc(S(=O)(=O)N3CCC4(CC3)OCCO4)cc12 | -4.62% |
| Cc1ccc(OCC(=O)Nc2ccc(-c3nc4ncccc4o3)cc2)cc1 | -66.2% |
| COC(=O)Cn1c(=NC(=O)CSCC(=O)Nc2cc(C)on2)sc2ccccc21 | 5.49% |
| CC(=O)Oc1cccc(N2C(=O)CC(Nc3ccc(N4CCOCC4)cc3)C2=O)c1 (stereo not drawn) | 6.64% |
| Nc1nc(SCCOc2ccccc2)n[nH]1 | 2.17% |
| CCOc1ccc(S(=O)(=O)N(CC(=O)O)c2ccccc2)cc1 | -11.4% |
| CC(C)CCNC(=O)C(C)N(C(=O)Cn1nnc(-c2ccc(F)cc2)n1)C1CCCC1 (stereo not drawn) | -3.08% |
| COc1ccc(CCNC(=O)CN2CCC(n3nnc4cc(F)ccc43)CC2)cc1OC | 2.77% |
| CC(C)c1cc(C(=O)O)on1 | -17.9% |
| CCOC(=O)C1C(=O)OC2(CCCC2)C1C(=O)OCC (stereo not drawn) | 0.585% |
| Cc1nc(Nc2ccc3c(c2)OCCO3)c2nnn(Cc3ccccc3Cl)c2n1 | -7.66% |
| COC(=O)c1ccc(S(=O)(=O)c2ccc(C(=O)OC)s2)s1 | -14% |
| Oc1ccc(Cl)cc1/C=N/c1nc2ccccc2[nH]1 | 5.15% |
| O=C(O)c1cc(S(=O)(=O)N2CCCCCC2)c(Cl)cc1Cl | -41% |
| CCCN(CCC)C(=O)C1c2ccccc2Oc2ccccc21 | -0.445% |
| CC1(C)CC(=O)C(C=NCCC2=CCCCC2)=C(O)C1 | -0.72% |
| O=S(=O)(NCc1ccccn1)c1ccc(Br)s1 | -20.3% |
| COc1ccc(-c2cc3ccc(OCc4nn[nH]n4)cc3oc2=O)cc1 | -281% |
| O=C(CSc1nc2cc3c(cc2c(=O)n1CCC1=CCCCC1)OCO3)NCc1ccco1 | 2.65% |
| CC1CCN(C(=O)Cn2cc(C(=O)c3ccco3)c3ccccc32)CC1 | -1.29% |
| COCCCNC(=O)COc1cc(C)c(Cl)c(C)c1 | -0.425% |
| Cc1cccc(N2CCN(S(=O)(=O)c3ccc4c(c3)c(=O)n(C)c(=O)n4C)CC2C)c1 (stereo not drawn) | 12.1% |

| Compound | mean inhibition % of two 10-compound mixtures (active compounds read high) |
| --- | --- |
| CCCS(=O)(=O)N1CCC(C(=O)NCCCN(C)Cc2ccccc2)CC1 | 2.46% |
| CC(=O)N1CCN(C(=O)c2cccc(S(=O)(=O)Nc3ccc(C)cc3)c2)CC1 | 66.7% (active) |
| Clc1ccc(Cn2ncc3c(NCc4cccnc4)ncnc32)cc1 | 3.33% |
| COc1ccc(S(=O)(=O)Nc2ccc(S(=O)(=O)N3CCCCC3)cc2)cc1OC | -2.79% |
| CCC(C)(C)NC(=O)C(c1cccn1C)N(Cc1ccc(C)cc1)C(=O)Cn1nnc2ccccc21 (stereo not drawn) | -0.485% |
| CCN(CC)C(=O)CSc1nnc(-c2cnccn2)n1-c1ccc(C)cc1 | 14.1% |
| C#CC(C)(C)NC(=O)CSc1nc2c(c(=O)n(C)c(=O)n2C)n1CCCC | 1.95% |
| CC1OC2C(OC1C)N(S(C)(=O)=O)CCN2S(C)(=O)=O (stereo not drawn) | 6.29% |
| CC(=O)N(Cc1cccs1)C1CCOC(C)(C)C1 (stereo not drawn) | 4.59% |
| O=C(CS(=O)(=O)c1cn(Cc2cccc(F)c2)c2ccccc12)N1CCCCC1 | -0.735% |
| Cc1ccc(CNC(=O)C2CC(=O)N(C3CCCCCCC3)C2)cc1 (stereo not drawn) | -34.1% |
| CCCCSc1nnc(-c2ccc(NC(=O)CC)cc2)n1C | 10.2% |
| O=C(Cn1cnc2c(cnn2-c2ccccc2)c1=O)NCc1ccccc1 | 4.69% |
| COC(=O)COc1ccc2oc(=O)cc(C)c2c1 | 10.3% |
| Cn1c(SCC(=O)N2CCOCC2)nnc1-c1ccc(NC(=O)c2ccccc2F)cc1 | 3.6% |
| C=CCn1c(SCn2nnc3ccccc3c2=O)nnc1-c1ccc(Cl)cc1 | 9.21% |
| COc1ccc(C(=O)Nc2c(N)nc(SCC(=O)N3CCC(C)CC3)[nH]c2=O)cc1OC | -31.6% |
| OC(COc1cccc2ccccc12)CN1CCN(c2ccccn2)CC1 (stereo not drawn) | -2.25% |
| COc1ccc(-c2nnc(SCC(=O)NC3CCCCC3)o2)cc1OC | -3.36% |
| COc1cccc(-n2c(SCC(=O)NC3CCCCC3)nc3n[nH]c(C)c3c2=N)c1 | -13.5% |

From PubChem BioAssay AID538 (PCMD, 2006)
